An excerpt weighted towards active compounds, which were near 2.5% of everything screened.
sEH inhibitor – inhibitors of human soluble epoxide hydrolase | AID 707 | 91,000 tested, 0.34% active | P34913 | inhibition, % at 2 µM | recombinant human sEH enzymatic activity assay; in the data active = inhibition above about 80%
Target sequence (P34913 whole entry, looked up): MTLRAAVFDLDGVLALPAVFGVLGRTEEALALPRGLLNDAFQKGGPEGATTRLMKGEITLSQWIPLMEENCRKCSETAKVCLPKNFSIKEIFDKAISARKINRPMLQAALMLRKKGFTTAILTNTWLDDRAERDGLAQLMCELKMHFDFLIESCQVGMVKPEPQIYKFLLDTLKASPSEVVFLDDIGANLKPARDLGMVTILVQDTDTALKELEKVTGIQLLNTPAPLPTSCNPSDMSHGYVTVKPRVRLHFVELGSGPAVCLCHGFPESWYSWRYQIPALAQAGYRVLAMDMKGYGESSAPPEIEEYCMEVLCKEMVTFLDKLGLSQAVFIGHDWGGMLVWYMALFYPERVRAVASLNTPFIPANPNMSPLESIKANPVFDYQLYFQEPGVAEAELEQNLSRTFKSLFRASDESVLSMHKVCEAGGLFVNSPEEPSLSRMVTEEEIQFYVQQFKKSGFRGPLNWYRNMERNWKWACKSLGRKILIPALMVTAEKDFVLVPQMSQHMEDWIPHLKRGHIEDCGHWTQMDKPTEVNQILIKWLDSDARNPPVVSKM
Measles CPE – protection of cells from measles virus; 140,000 tested, 1.5% active; Measles virus-infected cells, CPE protection, absorbance; protection (pct of control), % at 4 µM; in the data active = protection mostly above about 24%, no sharp cut-off; inactive = mostly below about 26%
MRP-1 activ – activates MRP-1; H69AR cells + doxorubicin, viability rescue, CellTiter-Glo; viability increase, % at 10 µM; 140,000 tested, 0.61% active; AID 799;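 active = viability gain under doxorubicin at or above a set limit, the compound median plus 3 SD, cut at about 4.7% in these data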;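 also: MRP-1 overexpressing cells given doxorubicin 25 µM after compound pretreatment; 18-22 h compound pretreatment then 72 h with doxorubicin before readout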
sEH act – increases human soluble epoxide hydrolase activity; P34913; AID 717; activation, % at 2 µM; 91,000 tested, 0.04% active; purified human sEH enzymatic activity, activator screen; in the data active = activation above about 37%
MRP reversal – MRP-mediated drug resistance reversal. H69AR cells + 2 uM doxorubicin, CellTiter-Glo, 72 h. differential viability (reversal), % at 10 µM. 85,000 tested, 0.04% active;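 active = viability drop by adding the cancer drug above about 55%, with treated viability meeting a 40% cutoff, limit read from the data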;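 also: larger differential means the compound sensitizes cells more to doxorubicin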
sdo1 growth – sdo1-depleted yeast growth rescue; S. cerevisiae sdo1-depleted JHY4D growth rescue, OD600 30 h; hits give high values; pdr5 snq2 efflux-pump mutant strain; z-score at 10 µM; 140,000 tested, 0.21% active;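 active = z-score above 3 at both the 24 hr and the 30 hr optical density reads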
Numbers stand for hits; . = inactive; / = no result shown.

SMILES	sEH inhibitor	Measles CPE	MRP-1 activ	sEH act	MRP reversal	sdo1 growth
COc1ccc(CC(=O)NC2CCN(Cc3nnnn3C(C)(C)C)CC2)cc1OC	.	.	.	.	.	.
S=c1[nH]ncn1/N=C/c1ccccn1	.	.	.	.	/	.
Cc1ccc(C(=O)N/C(=C/c2ccco2)C(=O)NCCc2c[nH]c3ccccc23)cc1	/	.	.	/	/	.
Cc1ccc(-n2c(SCC(=O)N3CC(=O)Nc4ccccc43)nc3ccccc3c2=O)cc1	/	32.8	.	/	/	.
CCOC(=O)C1=C(NC(=S)NC(=O)c2ccccc2)c2ccccc2CC1(C)CC (stereo not given)	/	.	.	/	/	.
O=C(Cn1cnc2c(nnn2Cc2ccc(Cl)cc2)c1=O)NCC1CCCO1 (stereo not given)	.	47.9	.	.	.	.
O=C(Nc1ccc(C2CC2(Cl)Cl)cc1)c1ccccc1Br (stereo not given)	/	.	11.4	/	/	.
CN(c1ccccc1)S(=O)(=O)c1cccc(NC(=O)Nc2ccc(Cl)cc2C#N)c1	/	25	.	/	/	.
CC(=O)OC1c2ccccc2C(=O)N1c1ccccc1C (stereo not given)	.	.	.	.	.	.
CC(C)NC(=O)C(=O)NCCc1ccc(Cl)cc1	.	.	4.8	.	.	.
CCCNC(=O)NC(=O)CSc1nc2cc(C(=O)OC)ccc2c(=O)n1-c1ccccc1	.	26	.	.	/	.
Cc1ccc2nsnc2c1S(=O)(=O)NCc1cccnc1	.	39	.	.	.	.
CCCCC1CCC(C(=O)Nc2c(C)n(C)n(-c3ccccc3)c2=O)CC1 (stereo not given)	.	/	/	.	.	/
COc1ccc(C2=NN(C(=O)CSc3ncccn3)C(c3ccc(OC)cc3)C2)cc1 (stereo not given)	/	63.2	.	/	/	.
Cc1cccc(N2C(=O)CC(NNc3nc4ccccc4s3)C2=O)c1 (stereo not given)	/	.	4.7	/	/	.
CCn1c2ccccc2c2cc(NC(=O)CC(C)=O)ccc21	/	.	4.8	/	/	.
O=C(Nc1cnc2ccccn2c1=O)c1ccc(Cl)cc1	.	.	.	.	.	.
CN1C(=O)c2oc3ccc(Br)cc3c(=O)c2C1c1ccncc1 (stereo not given)	/	/	/	/	.	/
Cc1ccc(S(=O)(=O)N2CCC(C(=O)N[C@@H](C)C(=O)Nc3ccc4c(c3)OCO4)CC2)cc1	.	.	6.2	.	.	.
COc1cc(NC(=O)CSc2nnnn2-c2ccccc2)cc(OC)c1OC	.	104.2	.	.	.	.
O=C(Nc1ccc2c(c1)OCO2)C1CC(c2ccc(Cl)cc2)=NO1 (stereo not given)	.	40	.	.	.	.
CN(CC(O)COc1c(F)cc(Br)cc1F)C1CCCCC1 (stereo not given)	/	.	.	/	/	.
Cc1c(NC(=O)c2ccccc2NS(=O)(=O)c2ccc(Br)cc2)c(=O)n(-c2ccccc2)n1C	.	.	5.3	.	.	.
Cn1c(=O)oc2cc(S(=O)(=O)N3CCCC3)ccc21	/	.	.	/	.	.
O=C1c2ccccc2-c2cccc(C(=O)N3CCCCCC3)c21	/	29	.	/	/	.
SMILES	sEH inhibitor	Measles CPE	MRP-1 activ	sEH act	MRP reversal	sdo1 growth
Cc1ccc(-n2ncc3c(SCc4ccccc4)ncnc32)cc1	/	35	.	/	/	.
CN1CCN(S(=O)(=O)c2ccc3[nH]c(=O)oc3c2)CC1	/	40	.	/	/	.
O=S(=O)(/C=C/c1ccccc1)Oc1ccccc1	.	.	.	.	.	.
O=C(CCN1C(=O)S/C(=C/c2ccc(Cl)cc2)C1=O)N1CCOCC1	/	42	.	/	/	.
COc1ccc(N(CC(=O)Nc2cccc(C(C)=O)c2)S(C)(=O)=O)cc1OC	/	92	.	/	.	.
COc1ccc(C(=O)O/N=C(\C)c2ccccc2)cc1	.	.	.	.	/	.
CC(C)N(Cc1cc2ccccc2[nH]c1=O)C(=O)C(C)(C)C	.	.	9.3	.	.	.
O=C(Nc1ccccc1)c1cc(S(=O)(=O)N2CCSCC2)ccc1Cl	/	.	.	/	/	.
N#C/C(=C1\CCCN1)c1ccc2ccccc2n1	.	18	.	.	.	.
CN(C)c1ccc(/C=C(\C#N)C(=O)Nc2nc3c(s2)CCN(Cc2ccccc2)C3)cc1	.	.	.	.	.	.
CCOC(=O)c1sc(=S)n(-c2ccccc2OC)c1N	/	.	.	/	.	.
O=C(NN1C(=O)/C(=C/c2cccnc2)SC1=S)C(c1ccccc1)c1ccccc1	.	.	.	.	/	.
CCOc1ccc(-c2nc(-c3cccnc3)no2)cc1	.	34	.	.	.	.
CCSc1nnc(-c2cccnc2)n1-c1ccc(Cl)c(C)c1	.	.	.	.	.	.
Cc1cc(C)c2c(N)c(C(=O)NCC3CCCCC3)sc2n1	.	25	.	.	.	.
Cc1ccc(S(=O)(=O)N2CCC(=O)N(C(COCc3cccc(C(F)(F)F)c3)C(C)C)CC2)cc1 (stereo not given)	/	.	.	/	/	.
O=C(NCCN1C(=O)S/C(=C\c2ccccc2F)C1=O)C1CCCN1C(=O)c1cccs1 (stereo not given)	/	.	.	/	/	.
COc1cccc(C2CC(c3ccccc3OC)n3ncnc3N2)c1 (stereo not given)	.	.	.	.	.	.
CC(=C\C(=O)O)/C(=C/c1ccccc1)C(=O)O	.	24.9	.	.	/	.
COc1c(C)cccc1C(=O)Nc1cc(-c2nn3c(C)nnc3s2)ccc1C	.	/	/	.	/	/
Cc1ccc(-n2[nH]c(C)c(/C=N/c3ccccn3)c2=O)cc1	.	.	.	.	.	.
CSC1=NC(C)(C)CC2(C)Nc3ccccc3N12 (stereo not given)	/	18.2	.	/	/	.
O=C(CCc1ccc(S(=O)(=O)N2CCOCC2)cc1)N1CCN(Cc2ccc3c(c2)OCO3)CC1	.	.	.	.	.	.
CS(=O)(=O)NCc1nnc(SCC(=O)NC2CCCCC2)n1-c1ccc(F)cc1	.	.	.	.	.	.
CCn1c(CSc2nccn2C)nc2cc(C(=O)O)ccc21	.	50.9	.	.	.	.
SMILES	sEH inhibitor	Measles CPE	MRP-1 activ	sEH act	MRP reversal	sdo1 growth
O=C(Nc1ccc(C#Cc2ccccc2)cc1)C1CC1	.	58	.	.	/	.
Cc1ccnc(N2CCC(C(=O)NNC(=O)COc3cccc4ccccc34)CC2)n1	/	.	.	/	/	.
O=C(CN(Cc1cccs1)C(=O)CNC(=O)c1ccco1)NC1CCCCC1	.	.	.	.	.	.
COc1ccc(C2CC(O)(C(C)(C)O)NO2)cc1 (stereo not given)	.	.	.	.	.	.
O=C(Nc1nnc(C(F)(F)F)s1)C1COc2ccccc2O1 (stereo not given)	.	.	5.3	.	.	.
CC(C)(C)C1CCc2c(sc(NC(=O)c3cccs3)c2C(=O)N2CCCCC2)C1 (stereo not given)	.	.	5.0	.	.	.
O=C1NC(=O)C2(COC(c3ccccc3Cl)OC2)S1 (stereo not given)	/	.	7.2	/	/	.
CCN(C(=O)CN(C)Cc1cccc(Cl)c1Cl)c1c(N)n(Cc2ccccc2)c(=O)[nH]c1=O	/	.	.	/	/	.
